“And” between values parts separate entries of the source, which are not always exact repeats. Equal entries are not always repeated. Compounds without any hit were thinned out: in the full panel of roughly 83,000, 20% have a hit.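 A percent growth of 40 corresponds to 60% growth inhibition; 0 means no net growth; -100 means all cells died. Active threshold: below 10.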 The source made the active and inactive calls.
Each compound was assayed on MDA-MB-468 breast (assay: NCI-60 one-dose screen, 48 h (100 = growth as untreated, 0 = no growth, -100 = all killed)). Conditions: 10 µM unless noted.

Row | SMILES | growth
1 | COc1ccc(OC)c(NC2=C(Cl)C(=O)C(C)=C(C)C2=O)c1 | -31.6% (active)
2 | Nc1ncnc2c1ccn2-c1cccc(NC(=O)c2cccc(C(F)(F)F)c2)c1 | 31.3% (inactive)
3 | CCC(C)C1(C2CCCC2)NC(=O)NC1=O (stereo unspecified) | 115% (inactive) and 121% (inactive)
4 | CCNc1nc(-c2ccc(Cl)c(OC)c2)c(-c2ccnc(NCCCNS(=O)(=O)c3ccc(Cl)cc3)n2)s1 | 63.3% (inactive)
5 | C#CCn1c(C)cc(C)c(C#N)c1=O | 132% (inactive)
6 | CCCCCCCCCC[C@@H](C)[C@@H]1CC(=O)N[C@H]([C@@H](C)O)C(=O)N[C@@H](C)C(=O)N[C@H](C)C(=O)N[C@@H](CCC(N)=O)C(=O)N[C@H](Cc2ccc(O)cc2)C(=O)N[C@@H](C(C)CC)C(=O)O1 (stereo partly specified) | 2.46% (active)
7 | CN(C)CCCn1c(=O)c2cc([N+](=O)[O-])ccc2c2cnc3[nH]ccc3c21 | 81.3% (inactive)
8 | CC(C)(C)OC(=O)N1C/C(=C\c2cccs2)C(=O)/C(=C/c2cccs2)C1 | 87.5% (inactive)
9 | Nc1nc(-c2ccccc2)nc(N)c1N=O | 72.4% (inactive)
10 | O=C1c2c(c(=O)[nH]c3ccccc23)CCN1Cc1ccccc1 | 101% (inactive)
11 | CC1(C)/C(=C\CO)C2CCC1C2 (stereo unspecified) | 101% (inactive)
12 | O=C1c2ccccc2C(=O)N1/N=C/c1ccc2c(c1)OCO2 | 103% (inactive)
13 | COc1ccc2c(O)c(/C=C3\N=Nc4ccccc43)oc2c1C[C@@H]1CCNC[C@H]1F | 74.4% (inactive)
14 | CCC[S@](=O)c1ccc2nc(NC(=O)OC)[nH]c2c1 | 94.1% (inactive)
15 | Cn1ccnc1C(=O)/C=C/c1ccc(NC(=O)c2ccc(F)cc2)cc1 | 11.8% (inactive)
16 | COc1cc(Cl)c(C)cc1NC(=O)c1cc2ccccc2cc1O | -8.5% (active)
17 | CCOC(=O)c1cn2c3c(cc(C)cc3c1=O)C(=O)/C(=C/c1ccccc1)C2 | 84.6% (inactive)
18 | CN1CCc2c(sc3nc4n(-c5ccc(Cl)cc5)c(=O)[nH]n4c(=O)c23)C1 | 114% (inactive)
19 | O=S(=O)(c1ccc(N/N=C\c2ccccc2Cl)cc1)c1ccc(N/N=C/c2ccccc2Cl)cc1 | 91.5% (inactive)
20 | O=C(Nc1cc(Cl)ccc1O)c1ccccc1Nc1ccnc(C(F)(F)F)c1 | 12.7% (inactive)
21 | O=c1oc2ccc(Br)cc2c(=O)n1-c1ccc(Cl)cc1F | -1.24% (active)
22 | Clc1ccc2c(c1)N(CCCN1CCCC1)c1ccccc1S2 | 16.4% (inactive)
23 | O=C1NC(=C(Cl)Cl)/C(=N\S(=O)(=O)NCc2ccccc2)N1 | 45.1% (inactive)
24 | Nc1c(S(=O)(=O)O)cc(Br)c2c1C(=O)c1ccccc1C2=O | 102% (inactive) and 107% (inactive)
25 | Cc1nc2sc(C(=O)Nc3cccc4ccccc34)c(N)c2cc1C(=O)c1ccccc1 | 5.45% (active)
26 | O=C(CN1CCOCC1)Nc1ccc(-c2nc3ccccc3s2)cc1 | -6.69% (active)
